Source: PubChem (Broad Institute)
esBAF inh: inhibitors of esBAF chromatin remodeling in mouse ES cells | reporter increase, % at 12.5 µM | hit rate 2% among 350,000 | AID 602393 | Bmi1-luciferase knock-in reporter, 24 h; 100% = twice the neutral-well signal; in the data active = activation above about 40%; inconclusive = no clear call, values can overlap the other calls;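 note: a rise in the Bmi1 reporter signal indicates esBAF inhibition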
HSF-1 act: increases HSF-1 driven luciferase reporter signal; NIH3T3-HGL HSF-1 luciferase reporter, MG132, 8 h; 100% = twice DMSO control signal; activation, % at 9 µM; hit rate 1.7% among 300,000; AID 504408;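 active = mean replicate activation of at least 50% with a set share of replicates each reaching 50%; inconclusive = only one of those two conditions met; inactive = mean below 50% and too few replicates reaching it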
HSF1 inhib: HSF1 inhibition | NIH3T3-HGL HSE-luciferase, MG132-induced, luminescence 8 h; hits give low values | activity change, negative = inhibition, % at 7.5 µM (by protocol) | hit rate 0.77% among 300,000 | AID 2098;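 active = more than half of replicate wells show activity change below -50%, luminescence cut by over half; inconclusive = some wells, but at most half, below -50%; inactive = no replicate well below -50%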;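 note: luciferase reports HSF-1 transcriptional activity via heat shock element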
MITF TRPM1 HTS: increases MITF-driven TRPM1 promoter luciferase signal; SK-MEL-5 TRPM1-promoter luciferase, 24 h; % of positive control, neutral wells = 0; activation, % at 12.5 µM; hit rate 0.75% among 300,000; AID 588334;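 active = mean activation of at least 80% with every replicate also reaching 80%; inconclusive = mean reaches 80% but some replicate falls short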
Wnt bcat act: Wnt/beta-catenin pathway activation; Wnt/beta-catenin reporter cell assay, activator, plate reader; activation, % at 9.35 µM; hit rate 1.2% among 300,000; in the data active = activation above about 30%, passing the limit was not always enough; inconclusive = no clear call, values can overlap the other calls
Of the large screens only hits and unclear results are named; the others gave an inactive call. This is a sample that favours compounds with a hit; in the whole collection about 3.9% have one here.

CO[C@@H]1CN(C)C(=O)c2ccc(NC(=O)c3ccc(F)cc3)cc2OC[C@H](C)N(C(=O)CC2CC2)C[C@H]1C	none (no result: HSF-1 act, HSF1 inhib, MITF TRPM1 HTS, Wnt bcat act)
C/C(=N\NC(=O)COc1ccc(C(C)(C)C)cc1)c1ccc(-n2ccnc2)cc1	esBAF inh 47.5 (no result: Wnt bcat act)
Cc1nn(-c2ccccc2Cl)c(Cl)c1/C=N/Nc1cccc(C(=O)O)c1	HSF1 inhib -71 (no result: esBAF inh, Wnt bcat act)
CC(C)NC(=O)N(C)C[C@@H]1Oc2ncc(C#CC3CCCCC3)cc2C(=O)N([C@@H](C)CO)C[C@H]1C	none (no result: HSF-1 act, HSF1 inhib, MITF TRPM1 HTS, Wnt bcat act)
Cc1cccnc1NC(=S)Nc1ccc(Br)cc1Cl	esBAF inh 55
Cc1ccc(S(=O)(=O)N(C)C[C@H]2Oc3ncc(C#CCC(C)C)cc3C(=O)N([C@@H](C)CO)C[C@H]2C)cc1	none (no result: HSF-1 act, HSF1 inhib, MITF TRPM1 HTS, Wnt bcat act)
C/C(=C\c1ccccc1F)C(=O)c1c(C)cc(C)[nH]c1=O	none
C[C@@H]1CN([C@@H](C)CO)C(=O)c2cc(NS(=O)(=O)c3cn(C)cn3)ccc2O[C@@H](C)CCCCO[C@@H]1CN(C)C(=O)CCCN(C)C	none (no result: HSF-1 act, HSF1 inhib, MITF TRPM1 HTS, Wnt bcat act)
CCc1ccc(C2=NN(S(C)(=O)=O)C(c3cccs3)C2)cc1 (stereo unspecified)	HSF-1 act 70.3, Wnt bcat act 43.8 (no result: MITF TRPM1 HTS)
CCOc1ccccc1NC(=O)Cn1c(-c2ccc(Cl)cc2)noc1=O	HSF1 inhib -65.1 (no result: esBAF inh)
Nc1nc(-c2ccc(NC(=O)c3ccco3)cc2)cs1	Wnt bcat act 42
COc1ccc(N=C2SC(C(=O)N3CCN(c4ccccc4)CC3)CC(=O)N2C)cc1 (stereo unspecified)	HSF1 inhib -77.3 (no result: MITF TRPM1 HTS)
O=C(c1ccco1)N1CCN(S(=O)(=O)/C=C/c2ccccc2)CC1	HSF1 inhib -59
O=C(/C=C/c1ccncc1)c1ccc2c(c1)OCCO2	none (no result: esBAF inh)
CC(C)NC(=O)Nc1cccc2c1O[C@H](CN(C)Cc1ccc(Oc3ccccc3)cc1)[C@H](C)CN([C@H](C)CO)C2=O	none (no result: HSF-1 act, HSF1 inhib, MITF TRPM1 HTS, Wnt bcat act)
Cn1c2ccccc2c(=O)c2ccc(C#CC3(O)CCCCC3)cc21	HSF1 inhib -65
O=C(O)c1ccc(-n2ncc3c2/C(=C/c2cccc([N+](=O)[O-])c2)CC3)cc1	MITF TRPM1 HTS 138, Wnt bcat act inconclusive (no result: esBAF inh)
CNC(=O)C[C@H]1CC[C@H]2[C@@H](COc3ccc(NC(=O)c4ccc(F)c(F)c4)cc3C(=O)N2C)O1	none (no result: HSF-1 act, HSF1 inhib, MITF TRPM1 HTS, Wnt bcat act)
CC1CCc2c(sc(NC(=O)c3cccs3)c2C(=O)O)C1 (stereo unspecified)	none (no result: esBAF inh)
Cn1cccc([N+](=O)[O-])c1=O	none (no result: esBAF inh, HSF-1 act, HSF1 inhib, MITF TRPM1 HTS)
CCCCNc1cc(NC(C)=O)cc2cc(OC)c(OC)cc12	esBAF inh 47, HSF-1 act 76 (no result: Wnt bcat act)
C[C@@H]1CN([C@@H](C)CO)S(=O)(=O)c2ccc(C#Cc3cccnc3)cc2O[C@H]1CN(C)C(=O)C1CC1	none (no result: HSF-1 act, HSF1 inhib, MITF TRPM1 HTS, Wnt bcat act)
O=C(O)c1ccc(Nc2nc(-c3ccccc3)cs2)cc1	none (no result: esBAF inh, Wnt bcat act)
CNc1ccccc1-n1ccc(-c2ccccc2)n1	esBAF inh 60.4 (no result: Wnt bcat act)
COC(=O)c1cnc(SCc2ccc(Cl)cc2)n1C	HSF-1 act 69 (no result: esBAF inh)
N#C/C(=C\c1ccc(OCc2ccc(Cl)cc2)cc1)C(=O)Nc1cccc(C(=O)O)c1	HSF-1 act 120 (no result: esBAF inh)
O=C(c1ccc(C(F)(F)F)cc1)n1ccc(-c2cccs2)n1	Wnt bcat act 42 (no result: esBAF inh)
COc1ccc(NC(=O)c2cccc(NC(=O)c3ccccc3)c2)cc1	esBAF inh 41 (no result: MITF TRPM1 HTS)
Cc1noc(C)c1NC(=O)Nc1ccc2c(c1)C(=O)N([C@@H](C)CO)C[C@H](C)[C@@H](CN(C)C(=O)Nc1ccc(C(F)(F)F)cc1)OCCCC[C@H](C)O2	none (no result: HSF-1 act, HSF1 inhib, MITF TRPM1 HTS, Wnt bcat act)
COc1ccccc1-c1cc(C(F)(F)F)nc(S(=O)(=O)CCCC(=O)Nc2cccnc2Cl)n1	none (no result: esBAF inh, HSF-1 act, HSF1 inhib)
CO[C@H]1CN(C)C(=O)c2cc(NS(=O)(=O)c3ccc(Cl)cc3)ccc2OC[C@@H](C)NC[C@H]1C	none (no result: HSF-1 act, HSF1 inhib, MITF TRPM1 HTS, Wnt bcat act)
CC(C)(CO)CNC(=O)CCc1nnc(C2(c3ccc(Cl)cc3)CCC2)o1	none (no result: esBAF inh)
O=C(Cc1ccncc1)Nc1ccc2c(c1)[C@H]1C[C@@H](CC(=O)N3CCCCC3)O[C@@H](CO)[C@H]1O2	none (no result: HSF-1 act, HSF1 inhib, MITF TRPM1 HTS, Wnt bcat act)
CCC(C)(C)c1ccc(OC(=O)c2cccnc2Cl)cc1	HSF-1 act 59
Cn1c(C(=O)NC2CCCCC2)cc2sccc21	esBAF inh 43 (no result: Wnt bcat act)
O=C(CN1CCOCC1)Nc1ccc(C2CCCCC2)cc1	Wnt bcat act 31.0
COc1ccc(S(=O)(=O)N(C)C[C@H]2Oc3ccc(NC(=O)Nc4ccc(F)cc4)cc3CC(=O)N([C@H](C)CO)C[C@H]2C)cc1	none (no result: HSF-1 act, HSF1 inhib, MITF TRPM1 HTS, Wnt bcat act)
Nc1sc(-c2ccccc2)cc1C(=O)N/N=C/c1ccc(Cl)cc1	none (no result: esBAF inh, MITF TRPM1 HTS)
O=C(Cn1nnc(-c2ccc(OCc3ccccc3F)cc2)n1)N1CCOCC1	esBAF inh 41.0 (no result: Wnt bcat act)
C[C@@H]1CN([C@H](C)CO)C(=O)c2cc(NS(=O)(=O)c3ccc(F)cc3)ccc2O[C@@H](C)CCCCO[C@@H]1CN(C)S(C)(=O)=O	none (no result: HSF-1 act, HSF1 inhib, MITF TRPM1 HTS, Wnt bcat act)
COc1ccc(C)cc1-n1c(SCC(=O)Nc2cccc(C(=O)O)c2)nc2ccccc2c1=O	HSF-1 act 75 (no result: esBAF inh)
Cc1cc(/C=c2/sc3nc4ccccc4n3c2=O)c(C)n1-c1ccccn1	HSF1 inhib -91 (no result: Wnt bcat act)
Cc1ccc(-c2cn3cccc(C)c3n2)cc1	HSF-1 act 78 (no result: esBAF inh)
C[C@@H]1CN([C@H](C)CO)C(=O)c2cc(NC(=O)C3CCCCC3)ccc2O[C@@H]1CN(C)C(=O)Nc1ccc2c(c1)OCO2	none (no result: HSF-1 act, HSF1 inhib, MITF TRPM1 HTS, Wnt bcat act)
O=[N+]([O-])c1ccc(COc2ccc(CN3CCCCC3)cc2)cc1	MITF TRPM1 HTS inconclusive (no result: HSF-1 act, HSF1 inhib)
COc1ccc(S(=O)(=O)N(C)C[C@@H]2OCCCC[C@@H](C)Oc3ccc(NS(=O)(=O)c4ccc(C)cc4)cc3C(=O)N([C@@H](C)CO)C[C@H]2C)cc1	none (no result: HSF-1 act, HSF1 inhib, MITF TRPM1 HTS, Wnt bcat act)
FC(F)(F)c1cnc(-c2cnc3c(-c4ccc(Cl)cc4)cnn3c2)c(Cl)c1	none
C/C(=N\n1nnnc1Nc1ccccc1)c1ccc(N)cc1	HSF-1 act 117 (no result: esBAF inh, MITF TRPM1 HTS, Wnt bcat act)
C[C@@H]1CCCCO[C@@H](CN(C)Cc2ccc(C(=O)O)cc2)[C@@H](C)CN([C@@H](C)CO)C(=O)c2cc(NC(=O)Nc3cccc4ccccc34)ccc2O1	none (no result: HSF-1 act, HSF1 inhib, MITF TRPM1 HTS, Wnt bcat act)
COc1ccccc1C#Cc1cnc2c(c1)C(=O)N([C@H](C)CO)C[C@@H](C)[C@@H](CN(C)C(C)=O)O2	none (no result: HSF-1 act, HSF1 inhib, MITF TRPM1 HTS, Wnt bcat act)
Cc1ccc2c(Cl)c(C(=O)NCC3CCCO3)sc2c1 (stereo unspecified)	HSF-1 act 54 (no result: esBAF inh, Wnt bcat act)
O=C(CCl)N(O)c1ccc(C=Cc2ccccc2)cc1	Wnt bcat act 40 (no result: esBAF inh, HSF-1 act, HSF1 inhib)
CN(C)c1nc2sc3c(c2c(=O)n1C)CC(C)(C)OC3	none (no result: Wnt bcat act)
CCCCSc1nnc2c(n1)[nH]c1ccccc12	HSF-1 act inconclusive, Wnt bcat act 62.3
O=C(C[C@@H]1C[C@@H]2c3cc(NC(=O)NC4CCCCC4)ccc3O[C@@H]2[C@H](CO)O1)NCC(F)(F)F	none (no result: HSF-1 act, HSF1 inhib, MITF TRPM1 HTS, Wnt bcat act)
COc1ccc2nc(SCc3cccc(C)c3)nc(C)c2c1	HSF-1 act 95, Wnt bcat act 48 (no result: esBAF inh)
Brc1ccc(-c2cn3c(n2)SCC3)cc1	esBAF inh 57.6, HSF-1 act 62.6, Wnt bcat act 41.6
CCCCN(C(=O)Cc1cccs1)c1nnc(-c2cccnc2)s1	esBAF inh 60, MITF TRPM1 HTS 99 (no result: HSF-1 act, HSF1 inhib)
CC(C)NC1=C(Cl)C(=O)c2ccccc2C1=O	HSF-1 act 70 (no result: Wnt bcat act)
C/C=C/c1ccc2c(c1)O[C@@H](CN(C)C(=O)CC)[C@@H](C)CN([C@@H](C)CO)S2(=O)=O	none (no result: HSF-1 act, HSF1 inhib, MITF TRPM1 HTS, Wnt bcat act)
COc1ccc(Cn2c(C3CC3)nc3ccc(NC(=O)C4CC4)cc3c2=O)cc1	esBAF inh 67, HSF-1 act 70, MITF TRPM1 HTS 118
Cc1ccc(NC(=O)CN2CCOCC2)cc1	none
C[C@H](CO)N1C[C@H](C)[C@H](CN(C)C(=O)Nc2ccc(N3CCCCC3)cc2)OCc2cn(nn2)CCCC1=O	none (no result: HSF-1 act, HSF1 inhib, MITF TRPM1 HTS, Wnt bcat act)
